Most compounds without a hit are left out; they make up all but 2.6% or so of the library.
SmPrx2 inh – Schistosoma Mansoni Peroxiredoxins (Prx2). Schistosoma mansoni peroxiredoxin 2 (Prx2). S. mansoni Prx2 activity coupled to TGR/GSH (TGR is thioredoxin glutathione reductase), NADPH fluorescence loss, qHTS. Potency, µM. actives 0.07% (n = 65,000). AID 448, 2006
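Prx2 activity was followed as the loss of NADPH fluorescence (ex 365/em 450 nm), read every 30 sec for 8 min after H2O2 start. The enzyme mix (50 nM Prx2, 25 nM TGR, GSH, NADPH; pH 7.4 phosphate buffer) was incubated with compound for 15 min at room temperature first.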
AmpC inh det – Promiscuous and Specific Inhibitors of AmpC Beta-Lactamase (assay with detergent); purified AmpC, nitrocefin hydrolysis with detergent; AID 584, 2007; Potency, µM (top dose mostly 28.7 µM); actives 0.09% (n = 71,000); active = well fitted curve in the direction sought with a large enough effect; inconclusive = small, poorly fitted or top-dose-only effect
Target sequence (P00811 whole entry, looked up): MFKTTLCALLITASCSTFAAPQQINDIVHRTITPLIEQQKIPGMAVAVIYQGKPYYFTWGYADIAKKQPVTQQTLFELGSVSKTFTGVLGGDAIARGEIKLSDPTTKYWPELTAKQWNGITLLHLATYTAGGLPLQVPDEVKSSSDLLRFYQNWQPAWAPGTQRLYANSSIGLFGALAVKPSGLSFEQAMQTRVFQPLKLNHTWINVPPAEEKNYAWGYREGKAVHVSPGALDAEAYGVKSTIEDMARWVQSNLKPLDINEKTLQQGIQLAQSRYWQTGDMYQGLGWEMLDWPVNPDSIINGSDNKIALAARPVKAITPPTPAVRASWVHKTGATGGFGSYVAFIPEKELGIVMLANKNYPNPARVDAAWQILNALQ
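E. coli AmpC (5.3 nM) in 20 mM phosphate pH 7.0 with 0.01% Triton X-100, preincubated 15 min RT with compound; nitrocefin (2 uL of 800 uM stock) hydrolysis followed by 480 nm absorbance every 20 s over 4 min.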
LT uptake inh – qHTS Assay for Anthrax Lethal Toxin Internalization; actives 0.67% (n = 70,000); Potency, µM (top dose mostly 40 µM), hits mostly inhibitors; AID 912, 2007; Cells, anthrax lethal toxin internalization, FRET ratio (460/530); note: nearly all actives have a fitted effect of over 50% in size
AmpC inh no det – Promiscuous and Specific Inhibitors of AmpC Beta-Lactamase (assay without detergent); actives 1.8% (n = 71,000); AmpC nitrocefin hydrolysis, absorbance 480 nm, no detergent; P00811; Potency, µM (titrated, usually from 28.7 µM); AID 585, 2007
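AmpC, 20 mM phosphate pH 7.0; 15 min cpd preinc, RT; start with nitrocefin (800 uM stock); A480 kinetic read, 20 s intervals, 4 min. No-enzyme wells = negative control.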
A number is an active result; [ ] = dose if it differs, or a comment. Unless noted, calls come from the whole dose curve.

What do the screens show for `CC[C@H]1CN2CCc3cc(OC)c(OC)cc3[C@H]2C[C@@H]1C[C@H]1NCCc2c1[nH]c1ccc(O)cc21`?
SmPrx2 inh: inactive; AmpC inh det: inactive[5.75 µM]; LT uptake inh: inconclusive; AmpC inh no det: inactive[5.75 µM]

What do the screens show for `COc1cccc(-c2cncnc2NCCc2cnc[nH]2)c1`?
SmPrx2 inh: inactive; AmpC inh det: inactive; LT uptake inh: inactive; AmpC inh no det: inactive

How did Nc1nnc(COc2ccc(Br)cc2Br)s1 do in these assays?
SmPrx2 inh: inactive; AmpC inh det: inactive; LT uptake inh: inactive; AmpC inh no det: inactive

How did Cc1nc2cnc(N(C)C)nc2n(-c2ccccc2)c1=O do in these assays?
SmPrx2 inh: inactive; AmpC inh det: inactive; LT uptake inh: inactive; AmpC inh no det: inactive

How did COc1ccc2ccccc2c1C1CC(=O)N2CN(C)CSC2=C1C#N (centres undefined) do in these assays?
SmPrx2 inh: inactive; AmpC inh det: inactive; LT uptake inh: inactive; AmpC inh no det: inactive

What do the screens show for `O=S(=O)(c1ccccc1)N1CCC[C@@]2(CCN(c3ncccn3)C2)C1`?
SmPrx2 inh: inactive; AmpC inh det: inactive; LT uptake inh: inactive; AmpC inh no det: inactive

How did Cc1c(Cl)cccc1NC(=O)CN1C(=O)CSc2ncccc21 do in these assays?
SmPrx2 inh: inactive; AmpC inh det: inactive; LT uptake inh: inconclusive; AmpC inh no det: 3.16µM[single pt active]

How did CC(C)CCOc1cccc(C2c3c(oc4ccccc4c3=O)C(=O)N2CCCN2CCOCC2)c1 (centres undefined) do in these assays?
SmPrx2 inh: inactive; AmpC inh det: inactive; LT uptake inh: inactive; AmpC inh no det: inactive

Results for CN1CCc2cc3c(cc2[C@@H]1[C@H]1OC(=O)c2c1ccc1c2OCO1)OCO3 ?
SmPrx2 inh: inactive; AmpC inh det: inactive; LT uptake inh: inconclusive; AmpC inh no det: inactive

Results for CC1C(=O)CC(c2ccccc2)N(C)C1c1ccccc1 (centres undefined) ?
SmPrx2 inh: inactive; AmpC inh det: inactive; LT uptake inh: inconclusive; AmpC inh no det: 3.98µM[single pt active]

Results for CCN(CC)C(=O)C1CCCc2c1[nH]c1ccc(Cl)cc21 (centres undefined) ?
AmpC inh det: inactive; LT uptake inh: inactive; AmpC inh no det: 4µM[single pt active]

Results for O=C(/C=N/O)NCCCCNC(=O)/C=N/O ?
LT uptake inh: inactive[8 µM]

How did Cn1nc(OCC(N)=O)ccc1=O do in these assays?
SmPrx2 inh: inactive; AmpC inh det: inactive; LT uptake inh: inactive; AmpC inh no det: inactive

What do the screens show for `CCN(CC)S(=O)(=O)c1ccc(C(=O)OCCN2C(=O)CCC2=O)cc1`?
SmPrx2 inh: inactive; AmpC inh det: inactive; LT uptake inh: inactive; AmpC inh no det: 4µM[single pt active]

What do the screens show for `CCCCSCCCNC(=O)CS(=O)Cc1nc(-c2cccc(C)c2)oc1C` (centres undefined)?
SmPrx2 inh: inactive; AmpC inh det: inactive; LT uptake inh: inactive; AmpC inh no det: inactive

How did O=C(NCc1cccnc1)c1cnn2ccccc12 do in these assays?
SmPrx2 inh: inactive; AmpC inh det: inactive; LT uptake inh: inactive; AmpC inh no det: 4µM

How did CO[C@H]1COC(=O)[C@@H](CCSC)NC(=O)C/C=C\[C@@H](C)[C@H](OC)COC(=O)[C@@H](OCc2ccccc2)/C=C\[C@@H]1C do in these assays?
LT uptake inh: inactive[8 µM]

What do the screens show for `O=C(C1CCC(CNc2c(N3CCCCC3)c(=O)c2=O)CC1)N1CCCCC1` (centres undefined)?
SmPrx2 inh: inactive; AmpC inh det: inactive; LT uptake inh: inactive; AmpC inh no det: 4µM[single pt active]

What do the screens show for `Cc1nonc1NC(=O)CSc1nc2cc(Cl)ccc2c2c1CCCC2`?
SmPrx2 inh: inactive; AmpC inh det: inactive; LT uptake inh: inactive; AmpC inh no det: 12.6µM

Results for CCOc1ccc2nc(NC(=O)C3CCCN(S(=O)(=O)c4c(C)noc4C)C3)sc2c1 (centres undefined) ?
SmPrx2 inh: inactive; AmpC inh det: inactive; LT uptake inh: inconclusive; AmpC inh no det: 4µM[single pt active]

Results for COc1cc(C2CC(=O)N3CN(c4ccccc4C)CSC3=C2C#N)cc(OC)c1OC (centres undefined) ?
SmPrx2 inh: inactive; AmpC inh det: inactive; LT uptake inh: inconclusive; AmpC inh no det: inactive

Results for CC1CCCCN1CCn1cnc2c([nH]c3ccccc32)c1=O (centres undefined) ?
SmPrx2 inh: inactive; AmpC inh det: inactive; LT uptake inh: inactive; AmpC inh no det: 4µM[single pt active]

Results for CCC/C=C(\CCC)C(NC(=O)c1ccco1)c1ccc(C(=O)OC)cc1 (centres undefined) ?
SmPrx2 inh: inactive; AmpC inh det: inactive; LT uptake inh: inactive; AmpC inh no det: inactive

Results for Cc1ccc(S(=O)(=O)C2(C(=O)Nc3ccc(F)cc3)CC2)cc1 ?
SmPrx2 inh: inactive; AmpC inh det: inactive; LT uptake inh: inactive; AmpC inh no det: inactive

How did CN1CCCC2(CCN(C(=O)c3cc(C(F)(F)F)cc(C(F)(F)F)c3)CC2)C1 do in these assays?
SmPrx2 inh: inactive; AmpC inh det: inactive; LT uptake inh: inactive; AmpC inh no det: inactive

Results for Cc1oc(-c2ccccc2F)nc1CS(=O)CC(=O)NCc1cccs1 (centres undefined) ?
SmPrx2 inh: inactive; AmpC inh det: inactive; LT uptake inh: inactive; AmpC inh no det: 4µM[single pt active]

How did Cc1nc2ccc(S(=O)(=O)NC(C(=O)NC3CCCC3)C(C)C)cc2s1 (centres undefined) do in these assays?
SmPrx2 inh: inactive; AmpC inh det: inactive; LT uptake inh: inactive; AmpC inh no det: 4µM[single pt active]

What do the screens show for `CCOC(=O)c1sc(NC(=O)c2noc3c2CCCC3)c(C(=O)OCC)c1C`?
SmPrx2 inh: inactive; AmpC inh det: inactive; LT uptake inh: inactive; AmpC inh no det: 4µM[single pt active]

Results for O=C(O)Cc1cc(Cl)ccc1O ?
SmPrx2 inh: inactive; AmpC inh det: inactive[5.75 µM]; LT uptake inh: inactive[8 µM]; AmpC inh no det: inactive[5.75 µM]

How did CCOC(=O)CSc1nnc(Cn2c(=O)sc3ccccc32)n1C do in these assays?
SmPrx2 inh: inactive; AmpC inh det: inactive; LT uptake inh: inactive; AmpC inh no det: inactive

Results for O=C(Cn1cnc2sc(-c3ccccc3)cc2c1=O)NCc1ccco1 ?
SmPrx2 inh: inactive; AmpC inh det: inactive; LT uptake inh: inactive; AmpC inh no det: 5µM

Results for O=C(Nc1nc(-c2ccccn2)cs1)c1ccc(Cl)s1 ?
SmPrx2 inh: inactive; AmpC inh det: inactive; LT uptake inh: 6.3µM; AmpC inh no det: inactive

How did O=C1C=CC2=C3c4cc(O)c(O)cc4C[C@@]3(O)COC2=C1O do in these assays?
SmPrx2 inh: inactive; AmpC inh det: inactive; LT uptake inh: 25µM; AmpC inh no det: 16µM

Results for COc1ccc(OC)c(C2CC(=O)c3c([nH]c(C(=O)OC(C)C)c3C)C2)c1 (centres undefined) ?
SmPrx2 inh: inactive; AmpC inh det: inactive; LT uptake inh: inconclusive; AmpC inh no det: 2.5µM[single pt active]

What do the screens show for `CCC(C)C(=O)Nc1nc2c(s1)C(=O)CC(C)(C)C2` (centres undefined)?
SmPrx2 inh: inactive; AmpC inh det: inactive; LT uptake inh: inactive; AmpC inh no det: 3.98µM[single pt active]

Assay outcomes deposited in PubChem by National Center for Advancing Translational Sciences (NCATS).
